# Experimental data from PubChem BioAssay AID743360 (Molecular Libraries Program, Specialized Chemistry Center, …, 2014).
# Values without a mark were called inactive. Calls of active or inactive are those of the source.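 The calls were made as follows: active = calcium retention capacity relative to untreated control above about 1.1 ratio (limit read from the data); inactive = the rest.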
# Assay: mitochondrial Ca2+ retention capacity increase – biochemical, dry powder samples, uHTS hits, Calcium Green-5N, dose response (AID 743360)
# Conditions: isolated mitochondria, Ca retention capacity
row,Structure (SMILES),CRC/CRC0 ratio at 12.5 uM (higher = more inhibition)
1,COc1ccc(Cl)c(C(=O)Nc2ccc(CN3CCOCC3)cc2)c1,1.03
2,COc1cccc(-c2cc(C(=O)Nc3cc(Cl)ccc3C)no2)c1,1.08
3,COc1ccc(Cl)cc1C(=O)Nc1ccc(CCN2CCOCC2)cc1,1.23 (active)
4,CN1CCN(c2ccc(NS(=O)(=O)c3cc(Cl)cc(Cl)c3)cc2)CC1,1.11 (active)
5,COc1ccc(Cl)cc1C(=O)Nc1ccc(CN2CCOCC2)cc1,1.2 (active)
6,O=C(Nc1cccc(Cl)c1Cl)c1cc(-c2cccc(O)c2)on1,4 (active)
7,O=C(Nc1ccc(CN2CCCCC2)cc1)c1cc(Cl)ccc1O,1.1 (active)
8,CCCc1cc(C(=O)Nc2ccc(Br)cc2)no1,1.02
9,O=C(Nc1ccc(CN2CCCCC2)cc1)c1cccc(OCc2ccccc2)c1,3.54 (active)
10,COc1ccc(Cl)c(C(=O)Nc2cccc(CN3CCN(C(=O)OC(C)(C)C)CC3)c2)c1,1.04
11,COc1ccc(Cl)c(C(=O)Nc2ccc(CCN3CCCCC3)cc2)c1,> 1
12,O=C(Nc1ccc(CCN2CCCCC2)cc1)c1cccc(OCc2ccccc2)c1,3.04 (active)
13,COc1ccc(Cl)cc1S(=O)(=O)Nc1ccc(CCN2CCCCC2)cc1,1.07
14,COc1ccccc1C(=O)Nc1ccc(C(=O)N2CCCCC2)cc1,> 1
15,COc1ccc(Cl)cc1S(=O)(=O)Nc1ccc(N2CCN(C)CC2)cc1,1.03
16,Cc1cc(NC(=O)c2cc(-c3ccc(F)cc3)on2)no1,> 1
17,Cc1c(Cl)cccc1NC(=O)c1cc(-c2cccc(O)c2)on1,6 (active)

row,Structure (SMILES),CRC/CRC0 ratio at 12.5 uM (higher = more inhibition)
1,CN1CCN(Cc2ccc(NS(=O)(=O)c3cccc(Cl)c3)cc2)CC1,1.01
2,O=C(Nc1cccc(Cl)c1)c1cc(-c2ccccc2)on1,> 1
3,O=C(Nc1cccc(F)c1)c1cc(-c2cccc(O)c2)on1,2.24 (active)
4,COc1ccc(Cl)cc1C(=O)Nc1ccc(N2CCCCC2)cc1,1.05
5,CN1CCN(c2ccc(NC(=O)c3cccc(OCc4ccccc4)c3)cc2)CC1,1.52 (active)
6,COc1ccc(Cl)cc1C(=O)Nc1ccc(N2CCOCC2)cc1,> 1
7,O=S(=O)(Nc1ccc(CCN2CCCCC2)cc1)c1cc(Cl)cc(Cl)c1,1.17 (active)
8,Cc1ccc(Cl)cc1NC(=O)c1cc(-c2cccc(O)c2)on1,9.18 (active)
9,COc1ccc(/C=C/C(=O)Nc2cccc(Cl)c2)cc1O,6.53 (active)
10,O=C(Nc1cc(Cl)cc(Cl)c1)c1cc(-c2cccc(O)c2)on1,12.1 (active)
11,CN1CCN(Cc2ccc(NS(=O)(=O)c3ccc(F)c(Cl)c3)cc2)CC1,1.07
12,Cc1ccc(NC(=O)c2cc(-c3cccc(O)c3)on2)cc1Cl,2.58 (active)
13,COc1ccc(Cl)cc1C(=O)Nc1ccc(CCN2CCN(C(=O)OC(C)(C)C)CC2)cc1,1.37 (active)
14,CC1CCN(CCCC(=O)c2ccc(Br)cc2)CC1,1.05
15,CC1(C)CCN(CCCC(=O)c2ccc(Br)cc2)CC1,1.1 (active)
16,CN1CCN(CCc2ccc(NC(=O)c3cccc(OCc4ccccc4)c3)cc2)CC1,2.05 (active)
17,CN1CCN(c2ccc(Cl)cc2NC(=O)/C=C/c2cccc(F)c2)CC1,1.53 (active)
